Assay results published in PubChem BioAssay (EPA / NIEHS).
Records with an inconclusive call do not appear. Calls of active or inactive are those of the source. How the source made its calls: active means hit-call score of the fitted dose curve at least 0.9, where 1 is the maximum; inconclusive means response in the unintended direction; inactive means score below 0.9.

target: THRB (gene 7068) (UniProt P10828); assay: TOX21_TRB_BLA_Antagonist_Followup_ratio: Tox21 Thyroid Hormone Receptor beta Antagonism Beta-lactamase (BLA) Follow-Up Assay, Ratio (AID 2283958)
Sequence (P10828 whole entry, looked up, the tested form may be a part): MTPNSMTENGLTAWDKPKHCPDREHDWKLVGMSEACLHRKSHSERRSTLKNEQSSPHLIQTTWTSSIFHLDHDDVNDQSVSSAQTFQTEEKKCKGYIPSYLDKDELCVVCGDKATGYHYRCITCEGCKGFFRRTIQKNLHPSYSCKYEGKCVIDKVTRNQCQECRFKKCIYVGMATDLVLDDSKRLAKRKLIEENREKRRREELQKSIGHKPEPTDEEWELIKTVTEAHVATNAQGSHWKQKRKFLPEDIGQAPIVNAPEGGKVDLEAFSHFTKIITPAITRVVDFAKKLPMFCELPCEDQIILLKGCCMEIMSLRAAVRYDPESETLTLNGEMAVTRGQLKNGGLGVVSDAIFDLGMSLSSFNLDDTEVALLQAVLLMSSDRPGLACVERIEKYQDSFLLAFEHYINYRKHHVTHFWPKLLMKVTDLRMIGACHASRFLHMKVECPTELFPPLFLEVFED
Summary of the method: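 In this antagonist-mode follow-up, a stably integrated GAL4-TRβ LBD fusion drives a UAS-beta-lactamase reporter in HEK293T cells. Loss of ratio signal relative to DMSO after 18 h treatment indicates activity; parallel CellTiter-Glo flags cytotoxicity.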

Compound | outcome | AC50
CCC[C@@]1(CCc2ccccc2)CC(O)=C([C@H](CC)c2cccc(NS(=O)(=O)c3ccc(C(F)(F)F)cn3)c2)C(=O)O1 | inactive | 
NC(N)=NCc1cccc(I)c1 | inactive | 
CCCC(=O)O[C@]1(C(=O)CCl)[C@@H](C)C[C@H]2[C@@H]3CCC4=CC(=O)C=C[C@]4(C)[C@@]3(F)C(=O)C[C@@]21C | inactive | 
CO[C@H]1C[C@@H]2CC[C@@H](C)[C@@](O)(O2)C(=O)C(=O)N2CCCC[C@H]2C(=O)O[C@H]([C@H](C)C[C@@H]2CC[C@@H](OCCO)[C@H](OC)C2)CC(=O)[C@H](C)/C=C(\C)[C@@H](O)[C@@H](OC)C(=O)[C@H](C)C[C@H](C)\C=C/C=C/C=C/1C | inactive | 
O=C1C(=O)c2ncccc2-c2cccnc21 | inactive | 
CC1(C)N=C(N)N=C(N)N1c1ccc(Cl)cc1 | inactive | 
COC(=O)Nc1nc2ccc(Sc3ccccc3)cc2[nH]1 |  | 0.868 µM (active)
C#CCC(Cc1cnc2nc(N)nc(N)c2n1)c1ccc(C(=O)N[C@@H](CCC(=O)O)C(=O)O)cc1 (stereo partly drawn) | inactive | 
O=c1[nH]c(=O)n([C@H]2C[C@H](O)[C@@H](CO)O2)cc1F | inactive | 
Cc1nc2ccccc2n1Cc1ccc(Cl)cc1 | inactive | 
C[n+]1c2cc(N)ccc2cc2ccc(N)cc21 (tested in a mixture with another compound) |  | 36 µM (active)
O=C(O)c1cccc(-c2noc(-c3ccccc3F)n2)c1 | inactive | 
Oc1c(I)cc(I)c2cccnc12 | inactive | 
Cc1cc(Nc2ccccc2C(=O)O)ccc1Cl |  | 51.5 µM (active)
CC(C)=CCC1=C(O)c2ccccc2C(=O)C1=O | inactive | 

test system: not listed separately; assay: TOX21_TRB_BLA_Antagonist_Followup_viability: Viability Assessment in the Tox21 Thyroid Hormone Receptor beta Antagonism Beta-lactamase (BLA) Follow-Up Assay (AID 2283961)
Summary of the method: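 In the same wells as the reporter read, cell health was gauged by CellTiter-Glo ATP luminescence, with signal loss indicating reduced viability. Cells had been exposed to test compounds for 18 h.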

Compound | outcome | AC50
CCC[C@@]1(CCc2ccccc2)CC(O)=C([C@H](CC)c2cccc(NS(=O)(=O)c3ccc(C(F)(F)F)cn3)c2)C(=O)O1 | inactive | 
NC(N)=NCc1cccc(I)c1 | inactive | 
Nc1c2ccccc2nc2ccccc12 | inactive | 
CCCC(=O)O[C@]1(C(=O)CCl)[C@@H](C)C[C@H]2[C@@H]3CCC4=CC(=O)C=C[C@]4(C)[C@@]3(F)C(=O)C[C@@]21C | inactive | 
CCCCCCNC(=O)n1cc(F)c(=O)[nH]c1=O | inactive | 
CO[C@H]1C[C@@H]2CC[C@@H](C)[C@@](O)(O2)C(=O)C(=O)N2CCCC[C@H]2C(=O)O[C@H]([C@H](C)C[C@@H]2CC[C@@H](OCCO)[C@H](OC)C2)CC(=O)[C@H](C)/C=C(\C)[C@@H](O)[C@@H](OC)C(=O)[C@H](C)C[C@H](C)\C=C/C=C/C=C/1C | inactive | 
O=C1C(=O)c2ncccc2-c2cccnc21 |  | 5.41 µM (active)
CC1(C)N=C(N)N=C(N)N1c1ccc(Cl)cc1 |  | 32.1 µM (active)
COC(=O)Nc1nc2ccc(Sc3ccccc3)cc2[nH]1 | inactive | 
C#CCC(Cc1cnc2nc(N)nc(N)c2n1)c1ccc(C(=O)N[C@@H](CCC(=O)O)C(=O)O)cc1 (stereo partly drawn) |  | 0.44 µM (active)
O=c1[nH]c(=O)n([C@H]2C[C@H](O)[C@@H](CO)O2)cc1F | inactive | 
Cc1nc2ccccc2n1Cc1ccc(Cl)cc1 | inactive | 
C[n+]1c2cc(N)ccc2cc2ccc(N)cc21 (tested in a mixture with another compound) | inactive | 
CC[C@@]1(O)C(=O)OCc2c1cc1n(c2=O)Cc2cc3c(CN(C)C)c(O)ccc3nc2-1 | inactive | 
O=C(O)c1cccc(-c2noc(-c3ccccc3F)n2)c1 | inactive | 
Oc1c(I)cc(I)c2cccnc12 | inactive | 
Cc1cc(Nc2ccccc2C(=O)O)ccc1Cl | inactive | 
CC(C)=CCC1=C(O)c2ccccc2C(=O)C1=O | inactive | 
